Screening data deposited in PubChem BioAssay by National Center for Advancing Translational Sciences (NCATS).
TrxR1 substrate: rat thioredoxin reductase 1 substrate activity; purified TrxR1 substrate turnover, NADPH consumption readout; Potency, µM (titrated, usually from 114 µM), without a hit: at the highest dose activity change, negative = substrate turnover; 390,000 tested, 0.01% active; AID 588456; note: potency is the fitted concentration of half-maximal effect; nearly all actives have a fitted effect of over 50% in size
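Rat TrxR1, dispensed at 90 nM, was prereduced with 400 uM NADPH (final) for 5 min at ~22 deg C, then incubated with compound 15 min before 400 uM selenite. A first-read NADPH fluorescence drop versus no-compound background flagged substrates.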
FBPA coupling cs: coupling enzyme interference in Giardia aldolase counter-screen. coupling enzyme system counterscreen, AmpLite Red fluorescence. activity change, negative = inhibition, % at 58.2 µM, hits read low. 290,000 tested, 0.67% active; in the data active = activity change below about -30%
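Counterscreen lacking aldolase: glyceraldehyde-3-phosphate coupling-enzyme reagent preincubated 10 min at RT with compound (at 57.5 uM final), then substrate/coupling system with AmpLite Red added; fluorescence read at 525/598 nm after 20 min RT.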
USP1-UAF1 inh: inhibitors of human USP1/UAF1 deubiquitinase; O94782; recombinant USP1/UAF1, Ub-Rhodamine cleavage fluorescence; Potency, µM (highest dose often 57.1 µM), without a hit: top-dose activity change, negative = inhibition, actives largely listed as inhibitors; 390,000 tested, 0.23% active; note: potency is the fitted concentration of half-maximal effect; nearly all actives have a fitted effect of over 60% in size
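Step one: compound is pinned into 1nM USP1/UAF1 in HEPES pH 7.8 buffer with TCEP. Step two: 15 min room-temperature incubation. Step three: Ub-Rho (150nM final) starts cleavage, tracked by fluorescence over six one-minute reads.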
TrxR1 inh: rat TrxR1 inhibition; O89049; recombinant rTrxR1, NADPH fluorescence consumption, selenite substrate; Potency, µM (top dose mostly 114 µM), without a hit: at the top dose activity change, negative = inhibition, hits mostly inhibitors; 390,000 tested, 1% active; note: potency is the fitted concentration of half-maximal effect; nearly all actives have a fitted effect of over 65% in size
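Rat TrxR1 (90 nM in the dispensed reagent) was pre-reduced with 400 uM NADPH for 5 min at room temperature, then incubated with compound for 15 min. After 400 uM selenite was added, NADPH fluorescence (Ex 340/Em 450 nm) was followed for 8 min.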
GALK inh: inhibitors of human galactokinase; AID 1868; Purified GALK, Kinase-Glo residual ATP luminescence; 270,000 tested, 0.007% active; Potency, µM (doses to about 57.5 µM), without a hit: top-dose activity change, negative = inhibition, most hits filed as inhibitors; note: potency is the fitted concentration of half-maximal effect
Target sequence (P51570 whole entry, looked up): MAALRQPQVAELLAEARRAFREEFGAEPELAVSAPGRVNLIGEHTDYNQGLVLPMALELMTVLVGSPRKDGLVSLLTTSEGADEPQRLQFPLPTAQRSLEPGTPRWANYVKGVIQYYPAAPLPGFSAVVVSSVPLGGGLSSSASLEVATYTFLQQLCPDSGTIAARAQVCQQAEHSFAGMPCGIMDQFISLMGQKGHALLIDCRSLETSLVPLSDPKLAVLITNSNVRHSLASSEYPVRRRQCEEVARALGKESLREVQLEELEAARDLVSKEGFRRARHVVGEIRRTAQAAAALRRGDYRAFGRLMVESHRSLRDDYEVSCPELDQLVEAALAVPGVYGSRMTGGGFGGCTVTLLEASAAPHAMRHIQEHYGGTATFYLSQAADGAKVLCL
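Luminescence from leftover ATP (Ultra-Glo luciferase/luciferin) served as read-out after a 1 h room-temperature reaction of 5 nM GALK with 35 uM ATP and 100 uM galactose.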
* marks the source's active call; other numbers are inactive results; i = inactive; ? = inconclusive; nt = not tested or not shown; [ ] = dose if it differs, or a comment. Shown are actives, neighbours in structure and some others; about 1.5% of the full set was active somewhere. Unless noted, calls come from the whole dose curve; as a rule, active = well fitted curve in the direction sought with a large enough effect; inconclusive = small, poorly fitted or top-dose-only effect, or another doubt; inactive = no such curve, though single readings can be large; an effect the other way counts as inactive or inconclusive. % is set by controls: 0 for no effect and ±100 for the full control effect.

SMILES	TrxR1 substrate	FBPA coupling cs	USP1-UAF1 inh	TrxR1 inh	GALK inh
Cc1ccc(-c2nc(CS(=O)CC(=O)NC3CCCCC3)c(C)o2)cc1 (stereo not given)	0%	nt	-19%	?	-8%
c1cc2c3c(cccc3c1)C(N1CCOCC1)=N2	1%	-51*	-25%	4%[57.1 µM]	-2%
O=C(NC1CCCCC1)C(c1cccnc1)N(C(=O)CCl)c1ccc(F)cc1 (stereo not given)	13%	0	-14%	14µM*	0%
CCSc1ncc(Cl)c(C(=O)Nc2ccc(S(=O)(=O)N(C)c3ccccc3)cc2)n1	0%	nt	-14%	21%	nt
CC1(C)CCC[C@@](C)([C@H]2CC[C@]3(C)[C@@H]2[C@H](O)CC2[C@@]4(C)CC[C@H](O)C(C)(C)[C@@H]4[C@@H](O)C[C@]23C)O1 (stereo not given in full)	nt	2	nt	nt	nt
O=C(CCCSc1ccccc1)Nc1nc(-c2ccco2)c(-c2ccco2)s1	-2%	0	-19%	?	0%
CCCN1CNc2c(c(=O)[nH]c(=S)n2CCc2ccccc2Cl)C1	8%	nt	nt	9%	nt
CC(C)(C)n1ncc2c(=O)n(Cc3ccccc3CS(=O)(=O)c3ccccc3)cnc21	-7%	nt	nt	7%	nt
NC(=O)/C(=N\OC(=O)c1ccco1)c1nc(-c2ccc(Br)cc2)cs1	7%	-1	-19%	7.1µM*	-2%
O=C1NC(=S)S/C1=C\C=C\c1ccc([N+](=O)[O-])o1	-23%	-1	-24%	10µM*	2%
CC(C)C(=O)Nc1ccc(NC(=O)c2cccs2)cn1	0%	-44*	-12%	0%	7%
CN1N=C(C(F)(F)F)CC1=O	2%[57.1 µM]	0	-22%	15%[57.1 µM]	1%
O=C(NC1CCCC1)c1ccc(CS(=O)Cc2ccccc2Cl)o1 (stereo not given)	6%	nt	-6%	50µM*	-5%
Cc1c(O)ccc2c1OC(C)(C)CC2	5%	nt	nt	?	nt
C#CCCCO/N=C1/C[C@@H](O)[C@@H](O)[C@@H]2[C@@H]3C(=O)N(c4cccc(Oc5ccccc5)c4)C(=O)[C@H]3CC[C@@H]12	nt	6	nt	nt	nt
Cc1cc(C)c2cc(C#N)c(SCC(=O)NCc3ccco3)nc2c1	1%	7	-5%	56µM*	0%
COc1ccc(C(=O)C[n+]2cc(Br)cc(Br)c2)cc1	2%	nt	nt	22%	nt
COc1ccc(C(=O)CCN2CCCC(C)C2)cc1 (stereo not given)	13%[57.1 µM]	-1	-20%	?	1%
c1cnc2[nH]ccc2c1	6%	nt	nt	23%	nt
Cc1ccc(S(=O)(=O)/C=C\C#N)cc1	nt	4	nt	nt	nt
CN(C)c1cccc2c1c(NC(=O)Nc1ccc(Cl)cc1Cl)nn2C	2%	-23	?	26%	nt
Cc1nnc(NC(=O)c2nc(S(=O)(=O)Cc3ccccc3)ncc2Cl)s1	-1%	nt	-14%	13µM*	-8%
O=C(CNC(=O)c1ccccc1)NCC(=O)OCC(=O)c1ccc2ccccc2c1	24%[0.0914 µM]	nt	nt	26%	nt
O=C(Cc1ccc(S(=O)(=O)N2CCOCC2)s1)Nc1ccccc1N1CCCC1	-2%	-4	-12%	11µM*	3%
CN(C)CCNc1oc(COc2ccc(Cl)cc2)nc1C#N	8%	4	0%	14µM*	-1%
SMILES	TrxR1 substrate	FBPA coupling cs	USP1-UAF1 inh	TrxR1 inh	GALK inh
C=C1C(=O)[C@]23[C@H](O)[C@H]1CC[C@H]2[C@@]12COC3(O)[C@H](O)[C@@H]1C(C)(C)CC[C@@H]2O	nt	3	nt	nt	nt
COc1ccc(C(=O)CCN2CCC(C)CC2)cc1	0%	2	-23%	0.71µM*	-1%
C=CCn1c(SCC(=O)NCC2CCCO2)nc2scc(-c3ccco3)c2c1=O (stereo not given)	7%	1	-21%	-38%	-1%
CC(=O)OCC1=C[C@H]2[C@@H]3C(C)(C)[C@]3(OC(C)=O)C[C@@H](C)[C@]2(O)[C@@H]2C=C(C)C(=O)[C@@]2(O)C1	nt	-6	nt	nt	nt
CCOC(=O)COc1ccc2ccccc2c1/C=C/[N+](=O)[O-]	-6%	-13	-24%	7.1µM*	-2%
COc1cc(OC)c2c(c1)C(=O)OC2c1cc(OC)c(OC)cc1C (stereo not given)	4%	nt	nt	16%	nt
COc1ccc(S(=O)(=O)N2CCCN(CC(=O)Nc3ccc(OC)c(Cl)c3)CC2)cc1	5%	-5	-11%	50µM*	-3%
COc1ccccc1C1NC(c2ccc3c(c2)OCO3)=CC(c2cc(Br)ccc2O)N1 (stereo not given)	2%	nt	nt	-30%	nt
Oc1ccc2ccccc2c1CNc1cnc2ccccc2c1	74%	-46*	-8%	11µM*	0%
